Results: publication PMC5540273 (PLoS ONE, 2017)

Columns and labels:
Conditions in all cases: concentration: 1 μM, replicates: in singlicate; n = 1
SBK1 = test system: SBK1
SGK2 = test system: SGK2
SGK3 = test system: SGK3
SGK = test system: SGK
SIK2 = test system: SIK2
SIK = test system: SIK
SLK = test system: SLK
SNARK = test system: T1, SNARK
T1 construct: gene NUAK2

SNRK = test system: SNRK
SRC = test system: SRC
SRMS = test system: SRMS
SRPK1 = test system: SRPK1
SRPK2 = test system: SRPK2
SRPK3 = test system: SRPK3
STK16 = test system: STK16
STK33 = test system: STK33
STK35 = test system: STK35
STK39 = test system: STK39
SYK = test system: SYK
STK36 = test system: STK36
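Further: KINOMEscan kinase panel screen.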

SMILES | %Inh (SBK1) [%] | %Inh (SGK2) [%] | %Inh (SGK3) [%] | %Inh (SGK) [%] | %Inh (SIK2) [%] | %Inh (SIK) [%] | %Inh (SLK) [%] | %Inh (SNARK) [%] | %Inh (SNRK) [%] | %Inh (SRC) [%] | %Inh (SRMS) [%] | %Inh (SRPK1) [%] | %Inh (SRPK2) [%] | %Inh (SRPK3) [%] | %Inh (STK16) [%] | %Inh (STK33) [%] | %Inh (STK35) [%] | %Inh (STK39) [%] | %Inh (SYK) [%] | %Inh (STK36) [%]
CCc1nc(-c2cccc(C)c2)c(-c2ccnc(NC(=O)c3ccccc3)c2)s1 | 5 | 17 | 0 | 13 | 0 | 25 | 0 | 0 | 19 | 5 | 0 | 0 | 0 | 0 | 6 | 12 | 0 | 0 | 0 | –
CS(=O)(=O)CCNCc1ccc(-c2ccc3ncnc(Nc4ccc(OCc5ccccc5)c(Cl)c4)c3c2)o1.Cl [GW574783] | 3 | 0 | 0 | 11 | 0 | 0 | 25 | 0 | 0 | 2 | 0 | 0 | 0 | 19 | 0 | 8 | 0 | 5 | 0 | 0
Nc1nc(-c2ccccn2)c(-c2ccnc3ccccc23)s1 [GW548057] | 0 | 0 | 6 | 0 | 0 | 0 | 7 | 0 | 0 | 12 | 0 | 0 | 58 | 0 | 19 | 1 | 0 | 7 | 2 | 0
Cc1ccc(NC(=O)c2cccc(C#N)c2)cc1-c1ccc(C(=O)Nc2ccncc2)cc1 [GSK1398463] | 0 | 10 | 2 | 0 | 15 | 0 | 0 | 0 | 17 | 26 | 0 | 11 | 0 | 12 | 0 | 0 | 5 | 16 | 0 | 0
Clc1cccc(-c2nc(Nc3ccncc3)c3ccccc3n2)c1 [GW873004] | 0 | 11 | 0 | 6 | 0 | 63 | 43 | 0 | 0 | 0 | 2 | – | 43 | 0 | 0 | 26 | 0 | 0 | 33 | 3
Cl.Cl.c1ccc(-c2cc3ccncc3cc2OC2CCNCC2)cc1 [GSK1122999] | 12 | 7 | 11 | 0 | 0 | 0 | 40 | 23 | 14 | 0 | 0 | 3 | 0 | 0 | 0 | 100 | 0 | 0 | 19 | 88
COc1ccc(Nc2nccc(N3CCC(NC(=O)c4cccc(NC(C)=O)c4)C3)n2)cc1 (stereo not shown) [GSK1379732] | 21 | 3 | 3 | 15 | 0 | 0 | 6 | 3 | 0 | 0 | 9 | 18 | 61 | 0 | 11 | 2 | 0 | 15 | 18 | 0
Cl.O=S(=O)(c1cccc(F)c1)c1ccc(Nc2ncnc3cc(Br)sc23)cc1Cl [GSK306886] | 0 | 0 | 6 | 0 | 0 | 0 | 8 | 14 | 0 | 0 | 0 | 100 | 0 | 0 | 25 | 0 | 0 | 1 | 5 | 0
Nc1nc(-c2cccnc2)c(-c2ccnc3ccccc23)s1 [GW684083] | 17 | 9 | 0 | 45 | 0 | 4 | 18 | 0 | 0 | 2 | 0 | 3 | 4 | 18 | 17 | 14 | 0 | 0 | 34 | 0
Cl.Cn1ccc(-c2cccc(Nc3ccnc4cc(-c5nccs5)ccc34)c2)n1 [GW525701] | 0 | 0 | 14 | 0 | 0 | 0 | 42 | 0 | 0 | 0 | 0 | 0 | 51 | 0 | 4 | 0 | 0 | 6 | 0 | 0
Cc1ccc(C)c(NC(=O)NCCNc2ccnc(Nc3ccc(F)cc3)n2)c1 [GSK1379878] | 0 | 0 | 0 | 0 | 0 | 0 | 0 | 0 | 0 | 0 | 0 | 0 | 0 | 0 | 100 | 0 | 0 | 0 | 17 | 0
c1ccc(-c2ccc3c(-c4ccnc(Nc5ccc6c(c5)OCCO6)n4)cnn3n2)cc1 [GW818941] | 7 | 0 | 8 | 12 | 10 | 3 | 20 | 4 | 0 | 0 | 0 | 48 | 0 | 21 | 95.8 | 17 | 8 | 22 | 7 | 25
